Results filed as inconclusive are left out. The source made the active and inactive calls. Calls come from the whole dose curve; as a rule, active = well fitted curve in the direction sought with a large enough effect in the repeat runs; inconclusive = weak or mixed curves; inactive = no such curve, though single readings can be large; an effect the other way counts as inactive or inconclusive.
Columns and labels:
[1] = A CellTox Green Cytotoxicity Assay to monitor cytotoxicity in HEK293 cells - 40 hour (AID 1224871); conditions: CellTox Green fluorescence; series mostly up to 76.8 µM; note: nearly all actives have a fitted effect of over 45% in size
Summary of the method: (§1)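 Nonlytic real-time cytotoxicity: HEK293 + CellTox Green reagent plated, 5 h preincubation, pintool compound addition (23 nL in DMSO), 37 C for 40 h, fluorescence measured at successive time points.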

[2] = qHTS RealTime-Glo MT Cell Viability Assay in HEK293 cells - 16 hour (AID 1224872); conditions: RealTime-Glo luminescence; series mostly up to 76.8 µM; note: top concentration of the series differs between compounds; nearly all actives have a fitted effect of over 50% in size
Summary of the method: (§2)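 Cells + reagent dispensed (600 cells/well, HEK293) → 5 h at 37 C/5% CO2 → 23 nL compound in DMSO pinned → 40 h at 37 C → luminescence read at 0, 8, 16, 24, 32, 40 h.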

[3] = qHTS RealTime-Glo MT Cell Viability Assay in HEK293 cells - 40 hour (AID 1224874); conditions: RealTime-Glo luminescence; max response: hits give low values; note: nearly all actives have a fitted effect of over 50% in size
Summary of the method: (§3)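 Cells were seeded together with NanoLuc luciferase and a prosubstrate that viable cells reduce to a luciferase substrate. After a 5 h incubation at 37 C/5% CO2, compounds were added and luminescence was measured repeatedly during 40 h of treatment.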

[4] = A CellTox Green Cytotoxicity Assay to monitor cytotoxicity in HEK293 cells - 24 hour (AID 1224875); conditions: CellTox Green fluorescence; series mostly up to 76.8 µM; note: nearly all actives have a fitted effect of over 45% in size
Summary of the method: as §1

[5] = A CellTox Green Cytotoxicity Assay to monitor cytotoxicity in HepG2 cells - 16 hour (AID 1224876); conditions: CellTox Green fluorescence; series mostly up to 76.8 µM; note: nearly all actives have a fitted effect of over 45% in size
Summary of the method: (§4)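 Read-out is fluorescence of a cyanine dye excluded from live cells that stains DNA of dead HepG2 cells, with signal proportional to cytotoxicity. Plates were read at 0, 8, 16, 24, 32 and 40 h after compound addition.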

[6] = qHTS RealTime-Glo MT Cell Viability Assay in HepG2 cells - 32 hour (AID 1224877); conditions: RealTime-Glo luminescence; series mostly up to 76.8 µM; note: nearly all actives have a fitted effect of over 55% in size
Summary of the method: (§5)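 Real-time, nonlytic viability: 600 HepG2 cells/well mixed with NanoLuc enzyme plus prosubstrate; 5 h settle, compound (DMSO) added by pintool; luminescence monitored over 40 h at 37 C.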

[7] = A CellTox Green Cytotoxicity Assay to monitor cytotoxicity in HepG2 cells - 24 hour (AID 1224878); conditions: CellTox Green fluorescence; series mostly up to 76.8 µM; note: nearly all actives have a fitted effect of over 45% in size
Summary of the method: as §4

[8] = A CellTox Green Cytotoxicity Assay to monitor cytotoxicity in HepG2 cells - 40 hour (AID 1224879); conditions: CellTox Green fluorescence; series mostly up to 76.8 µM; note: nearly all actives have a fitted effect of over 40% in size
Summary of the method: as §4

[9] = qHTS RealTime-Glo MT Cell Viability Assay in HEK293 cells - 0 hour (AID 1224880); conditions: RealTime-Glo luminescence; series mostly up to 76.8 µM
Summary of the method: as §3

[10] = A CellTox Green Cytotoxicity Assay to monitor cytotoxicity in HEK293 cells - 32 hour (AID 1224881); conditions: CellTox Green fluorescence; series mostly up to 76.8 µM; note: nearly all actives have a fitted effect of over 40% in size
Summary of the method: as §1

[11] = A CellTox Green Cytotoxicity Assay to monitor cytotoxicity in HepG2 cells - 0 hour (AID 1224882); conditions: CellTox Green fluorescence; series mostly up to 76.8 µM; note: nearly all actives have a fitted effect of over 35% in size
Summary of the method: as §4

[12] = A CellTox Green Cytotoxicity Assay to monitor cytotoxicity in HepG2 cells - 32 hour (AID 1224883); conditions: CellTox Green fluorescence; series mostly up to 76.8 µM; note: nearly all actives have a fitted effect of over 50% in size
Summary of the method: as §4

[13] = A CellTox Green Cytotoxicity Assay to monitor cytotoxicity in HEK293 cells - 8 hour (AID 1224884); conditions: CellTox Green fluorescence; series mostly up to 76.8 µM; note: nearly all actives have a fitted effect of over 35% in size
Summary of the method: as §1

[14] = qHTS RealTime-Glo MT Cell Viability Assay in HepG2 cells - 16 hour (AID 1224885); conditions: RealTime-Glo luminescence; series mostly up to 76.8 µM; note: nearly all actives have a fitted effect of over 50% in size
Summary of the method: as §5

[15] = qHTS RealTime-Glo MT Cell Viability Assay in HEK293 cells - 24 hour (AID 1224886); conditions: RealTime-Glo luminescence; series mostly up to 76.8 µM
Summary of the method: as §2

[16] = qHTS RealTime-Glo MT Cell Viability Assay in HEK293 cells - 8 hour (AID 1224887); conditions: RealTime-Glo luminescence; series mostly up to 76.8 µM
Summary of the method: as §3

[17] = A CellTox Green Cytotoxicity Assay to monitor cytotoxicity in HEK293 cells - 16 hour (AID 1224888); conditions: CellTox Green fluorescence; series mostly up to 76.8 µM; note: nearly all actives have a fitted effect of over 35% in size
Summary of the method: as §1

[18] = A CellTox Green Cytotoxicity Assay to monitor cytotoxicity in HepG2 cells - 8 hour (AID 1224890); conditions: CellTox Green fluorescence; series mostly up to 76.8 µM; note: nearly all actives have a fitted effect of over 45% in size
Summary of the method: as §4

[19] = qHTS RealTime-Glo MT Cell Viability Assay in HepG2 cells - 8 hour (AID 1224873); conditions: RealTime-Glo luminescence; series mostly up to 76.8 µM; note: nearly all actives have a fitted effect of over 55% in size
Summary of the method: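 HepG2 cells mixed with RealTime-Glo MT reagents (NanoLuc plus cell-permeant prosubstrate) were seeded at 600 cells/well, incubated 5 h at 37 C/5% CO2, then pinned with compounds in DMSO; nonlytic luminescence tracked viability during 40 h treatment.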

[20] = qHTS RealTime-Glo MT Cell Viability Assay in HepG2 cells - 0 hour (AID 1224889); conditions: RealTime-Glo luminescence; series mostly up to 76.8 µM; note: nearly all actives have a fitted effect of over 50% in size
Summary of the method: as §5
% is set by controls: 0 for no effect and ±100 for the full control effect.

COc1cc(C(=O)NCCCCCC(=O)O)cc(OC)c1OC
inactive: Potency [1] | Potency [2] | max response [3] 1.12% | Potency [4] | Potency [5] | Potency [6] | Potency [7] | Potency [8] | Potency [9] | Potency [10] | Potency [11] | Potency [12] | Potency [13] | Potency [14] | Potency [15] | Potency [16] | Potency [17] | Potency [18]

CC(=O)OCC[N+](C)(C)C
inactive: Potency [1] | Potency [19] | max response [3] 1.87% | Potency [4] | Potency [5] | Potency [6] | Potency [7] | Potency [8] | Potency [9] | Potency [10] | Potency [11] | Potency [12] | Potency [13] | Potency [14] | Potency [15] | Potency [16] | Potency [17] | Potency [20] | Potency [18]

CCC(=O)OC
inactive: Potency [1] | Potency [2] | max response [3] 4.28% | Potency [4] | Potency [5] | Potency [6] | Potency [7] | Potency [8] | Potency [9] | Potency [10] | Potency [11] | Potency [12] | Potency [13] | Potency [14] | Potency [15] | Potency [16] | Potency [17] | Potency [20] | Potency [18]

CC(=O)Nc1cc(S(=O)(=O)O)cc2cc(S(=O)(=O)O)c(N=Nc3ccccc3)c(O)c12
inactive: Potency [1] | Potency [2] | max response [3] -17.9% | Potency [4] | Potency [5] | Potency [6] | Potency [7] | Potency [8] | Potency [9] | Potency [10] | Potency [11] | Potency [12] | Potency [13] | Potency [14] | Potency [15] | Potency [16] | Potency [17] | Potency [20] | Potency [18]
